# In the library only some 27% were active in any assay of this set; here they are far more common.
# CYP2C9 act = activators of human CYP2C9; P11712; recombinant CYP2C9, luciferin-H conversion, luminescence; hits give high values; factor 1 = untreated enzyme, 0 = blocked; activation factor at 5 µM; 96,000 tested, 1.4% active; AID 1024;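 active = activation factor of 2 or more for CYP2C9 at a 5 µM dose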
# CYP2C19 inh = human CYP2C19 inhibition; CYP2C19 Supersomes, luciferin-H EGE luminescence, 30 min; 96,000 tested, 21% active; P33261; inhibition, % at 5 µM;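 active = CYP2C19 inhibition above a set limit at 5 µM in the primary screen, cut at about 50% in these data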
# Target sequence (P33261 whole entry, looked up): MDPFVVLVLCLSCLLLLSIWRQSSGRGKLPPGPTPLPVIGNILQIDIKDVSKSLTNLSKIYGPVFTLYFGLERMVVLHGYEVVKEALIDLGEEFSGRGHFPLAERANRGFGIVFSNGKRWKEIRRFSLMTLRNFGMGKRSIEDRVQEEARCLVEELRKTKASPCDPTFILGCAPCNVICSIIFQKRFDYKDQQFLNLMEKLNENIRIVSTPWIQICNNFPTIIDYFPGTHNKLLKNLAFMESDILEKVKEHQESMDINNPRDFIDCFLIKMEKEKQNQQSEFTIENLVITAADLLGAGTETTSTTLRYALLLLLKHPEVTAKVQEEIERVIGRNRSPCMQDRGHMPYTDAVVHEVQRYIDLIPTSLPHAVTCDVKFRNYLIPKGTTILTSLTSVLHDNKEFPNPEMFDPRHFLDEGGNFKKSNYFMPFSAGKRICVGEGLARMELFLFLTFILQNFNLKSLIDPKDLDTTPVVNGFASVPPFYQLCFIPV
# CYP2C9 inhib = inhibitors of human CYP2C9; AID 777; CYP2C9 Supersomes, luciferin-H conversion, luminescence; inhibition, % at 5 µM; P11712; 96,000 tested, 20% active;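 active = blocking of liver enzyme CYP2C9 beyond about 50% at 5 µM, limit read from the data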
# CYP2C19 activ = increases human CYP2C19 enzyme activity. recombinant CYP2C19, luciferin-H EGE luminescence; hits give high values; 0 = fully inhibited enzyme, 1 = untreated enzyme. activation factor at 5 µM. P33261. 96,000 tested, under 10 active;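 active = activation factor of at least 2 at 5 µM in the primary screen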
# Cav3 T inh = inhibitors of human Cav3.2 T-type calcium channel; Cav3.2-expressing cells, Fluo-4 calcium fluorescence FDSS; hits give low values; B-score at 10 µM; 100,000 tested, 4% active;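 active = single-dose well whose peak fluorescence ratio is a statistical outlier from its plate by either plate-standardised score or position-corrected B-score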
# Numbers stand for hits; – = inactive; · = no result given.
SMILES,CYP2C9 act,CYP2C19 inh,CYP2C9 inhib,CYP2C19 activ,Cav3 T inh
COc1ccc(CN(C(=O)c2ccco2)c2ccc(C)cc2)cc1OC,–,65,63,–,–
CCOC(=O)CCP(=O)(O)C(O)c1ccccc1 (stereo not given),–,–,–,–,·
CC1CCC(NC(=O)Cn2c3c(c(-c4ccccc4Cl)cc2=O)CCC3)CC1 (stereo not given),–,–,–,–,-5.12
CCc1ccc(-c2ccc(C(=O)C(F)(F)F)[nH]2)cc1,–,–,–,–,–
Nc1ccccc1C(=O)NCc1ccccc1,–,–,–,–,–
Fc1cccc(F)c1CN1CCN(c2ncccn2)CC1,–,79,–,–,–
COc1cccc(C2CC(c3cccc(C)c3)n3ncnc3N2)c1 (stereo not given),–,74.1,67.3,–,–
COC(=O)c1cc(C(=O)OC)cc(S(=O)(=O)Nc2ccc(Cl)c(N)c2)c1,–,94,–,–,–
CCCCCCC1CCC(C(=O)Nn2c(C)nc3ccccc3c2=O)CC1 (stereo not given),–,–,91,–,–
O=C(Nc1ccccc1)OCc1cc(-c2ccccc2Cl)on1,–,–,–,–,·
COc1ccc(C=NCC2COc3ccccc3O2)cc1OC (stereo not given),–,–,–,–,–
Cc1ccc(Cl)cc1NC(=O)COC(=O)C1CCCC1,–,96,–,–,–
CC(=O)N(Cc1ccccc1)c1ncc2c(n1)c(=O)c(C#N)c1ccccn12,–,–,–,–,–
CCOC(=O)CNC(=O)CSc1nc(Cc2cccs2)nc2ccccc12,–,57.6,–,–,–
CC1(C)Cc2c(sc3nc4n(c(=N)c23)CCC4)CO1,–,–,–,–,–
COC(=O)CCN(c1ccccc1)S(=O)(=O)c1ccc(OC)cc1,–,–,–,–,–
FC(F)(F)c1cccc(N2CCN(c3ccc4nnc(-c5ccccc5)n4n3)CC2)c1,–,–,–,–,–
O=C(Nc1ccc2nc(-c3ccccc3)[nH]c2c1)c1ccco1,–,61,58,–,–
CCOC(=O)C1C(=O)NC(c2ccccc2)=NC1c1ccc(C(C)C)cc1 (stereo not given),–,–,–,–,–
Cc1c(O)ccc2c3c(c(=O)oc12)CCCC3,3,69,–,–,–
CCOc1ccc2[nH]c(=O)c(CN(Cc3ccccc3)C(=O)N3CCCC3)cc2c1,–,–,–,–,–
CS(=O)(=O)N1CCN(c2ccccc2NC(=O)c2ccc(-c3ccc(Br)cc3)o2)CC1,–,56,71,–,–
CCc1nc(N2CCCC2)c(C#N)c2c1CCCC2,–,–,–,–,–
CCN(CCCNC(=O)C1CCC(=O)N1C(C)C)c1cccc(C)c1 (stereo not given),–,–,–,–,–
CCOc1ccc(NC(=O)CSCc2cnn(-c3ccccc3)c2-n2cccc2)cc1,–,98,94,–,-10
SMILES,CYP2C9 act,CYP2C19 inh,CYP2C9 inhib,CYP2C19 activ,Cav3 T inh
O=C1C(NS(=O)(=O)c2cccs2)=C(N2CCN(c3cccc(C(F)(F)F)c3)CC2)C(=O)c2ccccc21,–,–,52,–,–
COc1ccc(OCCOC(=O)c2cccc(-n3cnnn3)c2)cc1,–,66,58,–,–
Cn1c(SCc2ccccc2Cl)nc2ccccc21,–,73.1,–,–,–
Cc1noc(C)c1CSc1nnc(-c2ccncc2)n1-c1ccc(Cl)c(Cl)c1,–,84,59,–,·
CSc1nc(NC(C)=O)nc(C)c1Cl,–,–,–,–,–
CSC(=NC#N)N1CCN(c2ccccc2)CC1,–,51,–,–,–
Cc1ccc2c(c1)c1c(n2CC(O)Cn2c(C)nc3ccccc32)/C(=N\O)CCC1 (stereo not given),–,54,96,–,–
CCN(CC)C(=O)CSc1nnc(-c2cc3ccccc3cc2O)n1CC,–,–,–,–,–
Cc1ccc(SCCC(=O)NCCSCc2ccccc2C)cc1,–,–,81,–,-7.6
CCN(CC)CCCN1C(=O)C(O)=C(C(=O)c2sc(C)nc2C)C1c1ccco1 (stereo not given),–,–,–,–,–
O=C(NCc1ccc2c(c1)OCO2)C1CC(c2cccc(Br)c2)=NO1 (stereo not given),–,–,–,–,-9.1
CCCn1nnc(NC(=O)c2ccc(Br)cc2)n1,–,56,–,–,–
COc1cc(Br)cc2cc(C(=O)N3CCCCC3C)c(=O)oc12 (stereo not given),–,–,–,–,–
CN(C)C(CNC(=O)c1cccnc1Sc1ccccc1)c1ccco1 (stereo not given),–,–,–,–,–
Cc1[nH]c2ccccc2c1C(=O)CN1CCCCC1C (stereo not given),–,–,–,–,–
